Numbering of substitutions follows the chain as printed. Over roughly 24,000 sequences, “enrichment r” has its median near 0.99; the highest 2% begin near 3.7. The list comes from a sample in which the highest values are over-represented; it also holds similar and randomly drawn sequences.

The text below walks through data of paper PMC12136788.

T1: UNK ZnF1-3 (human, UniProt Q9C0B0 31-174)
T1 sequence: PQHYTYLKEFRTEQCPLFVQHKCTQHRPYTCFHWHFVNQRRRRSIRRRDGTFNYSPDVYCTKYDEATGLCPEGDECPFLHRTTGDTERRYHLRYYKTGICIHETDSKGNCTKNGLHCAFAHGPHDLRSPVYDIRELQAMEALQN

B1: chr1:163117127:163117128:-_ENSG00000143248_ENST00000313961|hu_mus|hu_hu_hu_mus_False|1_18 (ssRNA)
RNA: GGGAGUUCUACAGUCCGACGAUCUGCUACAAAGGAUGUAACUCAACUCACAGGGCAACUUUUGGAAGCCUGACCAGAUGACUACUUGAUUAGCUCCUUAUAAAAUUCAGAGCGCACAAAGCGAGGCAGAGAAUCCUUUUCCAUCAACAGAGGAUUGAGCAUCA
B2: chr16:45382771:45382772:-_ENSMUSG00000022661_ENSMUST00000163230|mus_mus|mus_mus_mus_hu_True|18_88 (ssRNA)
RNA: GGGAGUUCUACAGUCCGACGAUCCUGGGUCAUGUUAUAAGACAAAUGGAUAGGGAGGGCAUGCUUCUCAAAAAAUGUGAGCUAUUGUCUAAGACUAACAAUAUUUAUCUAGCUAUAUAAAAAUAAGAAAUGAAUAAGUUAAGACAACAGAGGAUUGAGCAUCA
B3: chr18:56819859:56819860:+_ENSG00000166562_ENST00000588875|hu_mus|hu_hu_hu_mus_True|38_38 (ssRNA)
RNA: GGGAGUUCUACAGUCCGACGAUCAACCUUGAUUACUCUGUGAACUAUCGGAAUGUCUCUUCCUUCAACCUUAAAAACAACUAUUUCACCAGCUCUGAUUGGGUCUUCCCGGAAAUUCGUGAGGAACAGCAGAUCUCCUCUGUGCAACAGAGGAUUGAGCAUCA
B4: 78791426_78796734_1209_CDS_ENSMUSG00000033088_ENSMUST00000109689|mouse|control|control (ssRNA)
RNA: GGGAGUUCUACAGUCCGACGAUCACUGCCAGAAUUCUCCUUCCUCUGGCCUGCUGUGUCUCCUCGGGCUGGGGACCUGGUGGCCUUUCGAGCACUGUCAGCUCUCAGUCCCUCCUGAGGCCUCCUUGGGAUCAUCUCUGUGAGCAACAGAGGAUUGAGCAUCA
B5: chr7:141450121:141450122:+_ENSG00000106028_ENST00000265304|hu_mus|hu_hu_hu_mus_True|28_98 (ssRNA)
RNA: GGGAGUUCUACAGUCCGACGAUCUCAUCCGUUCUAUUCCUUCUCUUUUGUCUGGUCACUCAGAAAUAUAAUGUUAUCAGCUAUGAUUGUUGUUGCUUGCCGCCUCACAUUAUUUUUAUCCAUGUACUCGCCAUAGUCCACUUUCAACAGAGGAUUGAGCAUCA
B6: 180848183_180848303_6210_CDS_ENSMUSG00000026494_ENSMUST00000161017|mouse|control|control (ssRNA)
RNA: GGGAGUUCUACAGUCCGACGAUCAUUGGACCUUUUCUUUUGGUUUUUGAGGCUCCUGCAUCUCCCUCCCACGGAGCUGCUGUUCUCGCUCAUGGAGUCCUGGGCUGAGGAUGCACUGCCGGUGGCCUCGCUGUCUCUCAUCAUCAACAGAGGAUUGAGCAUCA
B7: chr16:45382771:45382772:-_ENSMUSG00000022661_ENSMUST00000163230|mus_mus|mus_mus_mus_hu_True|38_68 (ssRNA)
RNA: GGGAGUUCUACAGUCCGACGAUCCUGGGUCAUGUUAUAAGACAAAUGGACAGGGAGGGCAUGCUUCUGUAAAGAUGUGAGCUAUUGUCUAAGACUAACAAUAUUGCUCUAGCUAUAAAAAUAAGUUAAAUGAAUAAGUUAAGACAACAGAGGAUUGAGCAUCA
B8: chr8:35894604:35894605:-_ENSMUSG00000031529_ENSMUST00000033929|mus_hu|FALSE|FALSE (ssRNA)
RNA: GGGAGUUCUACAGUCCGACGAUCCUAUAGCAAUGCUUUAUAGAAGACAAACAGCUUAUUUCUAGGCUGUCAGGGACUUCUAGAAUAUUGAUGUUGUUAUUAGAAACAAUCCUCUGUAAUCCAGUCCCAGGUUGAAAUCUGAUCCAACAGAGGAUUGAGCAUCA
B9: chr3:139078181:139078182:-_ENSG00000184432_ENST00000507777|hu_mus|FALSE|FALSE (ssRNA)
RNA: GGGAGUUCUACAGUCCGACGAUCCUGACUGGGUAAGUAAGUUCGGGCCAGGAAGGCAGCUUCUGGGAGUCUUCCUGUUCUGAUCAAGAGCUCUAGGCAAGCAUCAAGCUUGCCCUGUAAAAAAUAGCUCAUGAAUGCCACGUUCAACAGAGGAUUGAGCAUCA
B10: chr1:151039735:151039736:+_ENSG00000213190_ENST00000368921|hu_mus|FALSE|FALSE (ssRNA)
RNA: GGGAGUUCUACAGUCCGACGAUCCCCAGGCCUUCCAGCUCCGACAGAUCCAGUUCUGGGAUGGGCAUCCUCCAGAAAAGAAAGGAGCUGUACUGGCUACUUACAGGGUCCCUCAUGAUCCCCUGUUAGCAAUGAAUGACUAGGCAACAGAGGAUUGAGCAUCA
B11: chr16:45382771:45382772:-_ENSMUSG00000022661_ENSMUST00000163230|mus_mus|mus_mus_mus_hu_True|18_68 (ssRNA)
RNA: B2 RNA with U50C, C68G, A69U, A73G
B12: chr7:19156472:19156473:-_ENSG00000122691_ENST00000242261|hu_mus|FALSE|FALSE (ssRNA)
RNA: GGGAGUUCUACAGUCCGACGAUCGCUGCAGCUUGCCAUCUUGGAGUCCAGCUCGUCGCUCUGCAGGACCUGGUACAGGAAGUCGAUGUACCUGGCCGCCAGUUUGAGGGUCUGAAUCUUGCUCAGCUUGUCCGAGGGCAGCGUCAACAGAGGAUUGAGCAUCA
B13: chr12:39756943:39756944:-_ENSG00000139116_ENST00000544797|hu_mus|hu_hu_hu_mus_False|28_58 (ssRNA)
RNA: GGGAGUUCUACAGUCCGACGAUCGGUUUGGCUGUUACCCCCAAGGGAAUCCUGCAAGAGUCUUGUCAGCUUAGAGUCUCUAUAGGGGACAUGGGUGGCUCUCUUGCUCUUGUCUCCCAAGGCGCUGAUUACAUUCCCAAGAGCCAACAGAGGAUUGAGCAUCA
B14: chr8:95500983:95500984:-_ENSG00000164944_ENST00000437199|hu_hu|hu_hu_hu_mus_True|8_88 (ssRNA)
RNA: GGGAGUUCUACAGUCCGACGAUCAGAACACAUCUAUCGAGUAAAGGGAGCGUACAUACGGCCUCUACCACUGCCUCCACUAACAAACUUUCCUCUCGAGCCUCCACUGCCGCUAUUUGUACUAGCCCCAGGAAGGUCCAGGCCCAACAGAGGAUUGAGCAUCA

In this assay the target is T1, UNK ZnF1-3. Description: nsRBNS (natural sequence RNA bind-n-seq); RBNS binding buffer (assumed for nsRBNS): 25 mM Tris pH 7.5, 150 mM KCl, 3 mM MgCl2, 0.01% Triton X-100, 500 ug/ml BSA, 20 U/ml SUPERase-In, 4 C; UNK is unkempt and MSI1 is Musashi-1; names of the RNAs are library labels; protein concentration not given here; high values mean tight binding.
The molecule B1 gave a binding signal of 1.28 enrichment R.

Take B2: the binding signal came to 4.85 enrichment R. In the case of B3, the binding signal is 0.808 enrichment R.

B4 displayed a binding signal of 0.647 enrichment R. As for B5, the figure is 0.444 enrichment R; as for B6, 0.445 enrichment R; as for B7, 9.94 enrichment R.

Take B8: the binding signal is 0.4 enrichment R. Regarding B9, the binding signal is 0.848 enrichment R. The value for B10 was 1.11 enrichment R; that for B11 was 5.64 enrichment R. As for B12, the figure is 0.84 enrichment R. The value for B13 was 0.774 enrichment R. In turn, B14 returned a binding signal of 1.68 enrichment R.
